Results taken from PubChem BioAssay (NCI).
Compounds without any hit were thinned out: in the full panel of roughly 83,000, 20% have a hit.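 Values shown are percent growth following 48 h exposure of cells in 96-well plates to a single concentration of compound; below 10 was considered active.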 Activity calls are given as the source filed them.

system: U251 CNS; experiment: NCI-60 one-dose screen, 48 h (100 = growth as untreated, 0 = no growth, -100 = all killed); settings: 10 µM unless noted

Row | Structure (SMILES) | growth
1 | NC1=NC(=O)NC1(c1ccccc1)c1ccccc1 | 97.4% (inactive)
2 | N#C/C(C(=O)c1ccccc1)=C1/C(=O)Nc2ccccc21 | 103% (inactive)
3 | CN(Cc1cccc(C(F)(F)F)c1)C(=O)[C@@H](CC(=O)N1CCC(N2CCCCC2)CC1)N1C(=O)[C@@H](N2C(=O)OC[C@@H]2c2ccccc2)[C@H]1/C=C/c1ccccc1 | 67.1% (inactive)
4 | CCOc1ccc(S(=O)(=O)Nc2ccc3c(c2)N(S(=O)(=O)CC)CCC3)cc1 | 61.8% (inactive)
5 | CCOC(=O)C(=Cc1ccccc1[N+](=O)[O-])C(=O)OCC | 23.4% (inactive)
6 | COc1cc(/C=C/C(=O)/C=C/c2ccc(-n3ccnc3C)cc2)ccc1O | -1.61% (active)
7 | CCOC(=O)CC(c1ccccc1)C(C#N)c1ccccc1 (configuration not stated) | 97.6% (inactive)
8 | Cc1ccc(C2=C/C(=C/c3ccc(Br)cc3)C(=O)N2CCc2ccc(S(N)(=O)=O)cc2)cc1 | 95.5% (inactive)
9 | Cc1ccc(NC(=O)N[C@@H](Cc2cc(F)cc(F)c2)C(=O)N[C@@H]2C(=O)N3CCC[C@H]3C(=O)N3CCCC[C@H]3C(=O)N[C@@H](C)C(=O)N3C[C@H](C)C[C@H]3C(=O)O[C@H]2C)cc1 | 29.8% (inactive)
10 | C=C(C)[C@@H]1CC[C@]2(C)[C@H](CC[C@@H]3[C@@H]([C@@](C)(O)CCC=C(C)C)CC[C@]32C)[C@@]1(C)CCC(=O)O | -16.7% [100 µM] (active)
11 | C=CCCCCCCCCC(=O)OC(C)C | 96.1% (inactive)
12 | O=C1Nc2ccccc2/C1=C/C(=O)c1ccc(N2CCCCC2)cc1 | 52.7% (inactive)
